The source of these data is PubChem BioAssay.

E3 ubiquitin-protein ligase XIAP (Homo sapiens), sequence (P98170 whole entry, looked up): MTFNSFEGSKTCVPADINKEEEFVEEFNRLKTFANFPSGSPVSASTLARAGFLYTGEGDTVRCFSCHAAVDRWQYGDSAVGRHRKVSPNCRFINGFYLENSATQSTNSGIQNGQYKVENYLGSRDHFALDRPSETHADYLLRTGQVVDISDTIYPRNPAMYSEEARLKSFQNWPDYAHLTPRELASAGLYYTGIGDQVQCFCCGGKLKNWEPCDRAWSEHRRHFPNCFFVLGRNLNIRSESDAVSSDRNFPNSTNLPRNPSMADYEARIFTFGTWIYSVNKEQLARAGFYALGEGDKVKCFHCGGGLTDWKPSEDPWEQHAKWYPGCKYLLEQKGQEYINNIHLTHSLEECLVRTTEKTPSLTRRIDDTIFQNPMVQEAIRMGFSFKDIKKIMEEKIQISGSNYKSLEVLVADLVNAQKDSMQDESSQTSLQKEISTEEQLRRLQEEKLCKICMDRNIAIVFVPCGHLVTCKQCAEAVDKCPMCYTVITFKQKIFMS

System in the first test: not listed separately
The test is described as follows: viability profiling in RPMI8226 myeloma cells – cell-based, resazurin fluorescence, basal, 24 h, PK04 Diversity Set, profiling panel (AID 1180).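 Further: RPMI8826 multiple myeloma cell line at 5000 cells per well; test concentration not given here.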 The note with it: higher = more signal. (Resazurin is reduced to fluorescent resorufin, in cell work by metabolically active cells.)
Regarding `COC(=O)[C@H](Cc1ccccc1)N1CC2=CCCC=C[C@@H]2[C@H]1[C@H](O)Cc1ccccc1`, the z-score is 0.0722.

As to `Cc1ccc(S[C@]2(C(=O)NC(C)C)CC(=O)N(C3CCCCC3)[C@@H]2c2ccc(CO)cc2I)cc1`, the z-score was -2.01.

Molecule `CCCNC(=O)[C@@]1(c2ccc([N+](=O)[O-])cc2)CC(=O)N(C(C)C)[C@@H]1c1ccc(CO)cc1` returned a z-score of 0.123.

In the case of `COC(=O)[C@@]1(Cc2ccc(OC)cc2)[C@H]2c3cc(C(=O)N(C)C)[nH]c3C[C@H]2CN1C(=O)c1ccccc1`, the z-score is -0.247.

Molecule `O=C1N(CCS(=O)(=O)c2ccccc2)c2ccccc2C[C@]12N=C(c1ccc(OCCCO)cc1)O[C@@H]2c1ccccc1` had a z-score of -0.885.

On to `CC1=C([C@H](O)CCc2ccccc2)[C@H](CO)n2c(=O)n(-c3ccccc3)c(=O)n2C1`, for which the z-score amounted to 0.12.

In turn, `O=C1O[C@H](Cc2ccccc2)[C@@H]2[C@H]3C=CCCC=C3CN2[C@H]1Cc1ccc(O)cc1` showed a z-score of -0.095.

Take `CN(C)c1ccc(C(O)C2C=CC3C(=O)N(Cc4ccccc4)C(=O)C3N2n2cnnc2)cc1` (centres undefined): the z-score is -0.268.

Turning to `COC(=O)[C@@]1(Cc2ccc(F)cc2)[C@H]2c3cc(C(=O)N(C)C)n(CCc4ccc(O)c(O)c4)c3C[C@H]2CN1C(=O)c1ccccc1`, the z-score is -0.834.

`CCCC[C@H]1C[C@@H]1[C@@H]1N(C(C)=O)[C@H](c2cccc(OC)c2)CC12CC2` yielded a z-score of 1.43.

`CC(=O)OCC1C2CC[C@H]3C(OCc4ccc(F)cc4C(F)(F)F)OC[C@]4(C)[C@H]3C2=C(CN4C(=O)OC(C)(C)C)[C@H](C)C1COC(C)=O` (some centres undefined) gave a z-score of -1.18.

On to `COc1ccccc1CN1C(=O)c2ccccc2[C@](Cc2ccccc2I)(C(=O)NCC(C)C)[C@@H]1c1ccc(CO)cc1`, for which the z-score turned out to be 1.11.

`C[N+](C)(C)CCCC[C@@H]1NC(=O)[C@@H]2C[C@H](C(=O)NCc3ccc(F)cc3)[C@H](c3ccc(O)cc3)N2C1=O` showed a z-score of 0.276.

`CN1C(=O)C2C(C1=O)C1C=C(CCCO)C2C(C2CC2)N1Cc1cccc(OC(F)(F)F)c1` (centres undefined) yielded a z-score of -0.615.

As for `COC(=O)[C@@]1(Cc2ccccc2)[C@H]2c3cc(C(=O)N(C)C)n(Cc4ccc(S(C)(=O)=O)cc4)c3C[C@H]2CN1C(=O)c1ccccc1`, the z-score was -0.668.

In the case of `O=C1c2ccccc2[C@@]2(Cc3ccccc3N(Cc3ccccc3)C2=O)[C@H](c2ccc(CO)cc2)N1Cc1ccccc1Cl`, the z-score is 0.694.

Regarding `O=C1C[C@@](C(=O)NCc2ccccc2)(c2ccc([N+](=O)[O-])cc2)[C@@H](c2ccc(CO)cc2)N1C1CCCCC1`, the z-score was -0.0381.

Take `CC(C)c1nc2cc(Br)ccc2c(=O)o1`: the z-score came out at 0.0076.

In turn, `CCOC(=O)C1=CCC(c2cc3ccccc3[nH]2)N(CCN2CC(C(=O)OCC)=CCC2c2cc3ccccc3[nH]2)C1` (centres undefined) displayed a z-score of -0.458.

In turn, `O=C(NC1CC1)[C@@H]1c2ccccc2C(=O)N(CC23CC4CC(CC(C4)C2)C3)[C@H]1c1ccc(CO)cc1` yielded a z-score of 1.07.

Molecule `N#Cc1ccc(NN2C(C(O)C3CC=CCC3)C=CC3C(=O)N(c4ccccc4)C(=O)C32)cc1` (centres undefined) had a z-score of -0.382.

In the case of `O=C(NCC(O)CO)C1N=C(c2ccc(OCCCO)cc2)N(c2ccccc2)O1` (centres undefined), the z-score was -1.

`CCCC[C@H]1OB(O)C[C@H]2C1=C(COc1ccccc1)C[C@H]1C(=O)C=CC(=O)[C@H]12`: the z-score was found to be 0.262.

`COCCn1c(C(=O)N(C)C)cc2c1C[C@H]1CN(C(=O)c3ccccc3)[C@@](Cc3ccc(OC)cc3)(C(=O)OC)[C@@H]21` displayed a z-score of -1.81.

A further test concerns the target E3 ubiquitin-protein ligase XIAP (Homo sapiens) (UniProt P98170). The test is described as follows: small molecules binding XIAP protein – biophysical, small-molecule microarray, fluorescence 635 nm, primary screen (AID 1181).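 Further: score merges 667 nm emission and signal to noise over triplicate slides.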 The note with it: higher = more signal.
`CC(C)(C)N1CC=CC23O[C@@H]4/C=C\CCCOC(=O)C4[C@H]2C(=O)N(CCCCCO)[C@@H]3C1=O` (some centres undefined) gave a composite z-score of -0.11.

`COCCCNC(=O)[C@@]1(CCS(=O)(=O)c2ccccc2)COC(c2ccc(OCCCO)cc2)=N1` showed a composite z-score of 0.218.

The molecule `O=C1NC(=O)C2C1C=CC(C(O)c1ccc(B(O)O)cc1)N2Nc1ccc(Cl)cc1Cl` (centres undefined) displayed a composite z-score of 0.0049.

Molecule `CCOc1cc(C(O)C2C=CC3C(=O)N(c4ccccc4)C(=O)C3N2Nc2ccccc2F)ccc1O` (centres undefined) came in with a composite z-score of -0.273.

The molecule `O=C1OCCC=C[C@H]2OC34C=CCN(c5ccc6ccccc6c5)C(=O)[C@H]3N(CCO)C(=O)[C@@H]4C12` (some centres undefined) showed a composite z-score of -0.248.

In turn, `CN(C)CCCNC(=O)[C@@]1(Cc2ccccc2I)c2ccccc2C(=O)N(C2CCCCC2)[C@H]1c1ccc(CO)cc1` registered a composite z-score of 0.223.

`COc1ccc(C#Cc2ccc3c(c2)[C@]2(C(=O)N3)[C@H](C(=O)O)[C@H]3C(=O)O[C@H](c4ccccc4)[C@H](c4ccccc4)N3[C@@H]2c2ccccc2OCCO)cc1` had a composite z-score of 0.013.

`COCCOC(=O)N1C(=O)[C@@]2(c3cc(C#CC4(O)CCCCCC4)ccc31)[C@H](c1ccc(O)cc1)N1[C@H](c3ccccc3)[C@H](c3ccccc3)OC(=O)[C@H]1[C@@H]2C(=O)N1CCCCCCC1` gave a composite z-score of -0.0351.

`[N-]=[N+]=Nc1ccccc1[C@@H]1OC(c2ccc(OCCCO)cc2)=N[C@]1(Cc1ccccc1)C(=O)NCCN1CCOCC1` returned a composite z-score of -0.0663.

`CCCCC(O)C1C=CC2C(=O)N(c3ccccc3)C(=O)C2N1Nc1ccccc1` (centres undefined) came in with a composite z-score of 0.366.

Molecule `CC=CC(O)C1C=CC2C(=O)NC(=O)C2N1Nc1ccc(Cl)cc1Cl` (centres undefined) had a composite z-score of -0.113.

Molecule `COC(=O)[C@H](Cc1ccccc1)N1CC2=CCCC=C[C@@H]2[C@H]1[C@H](O)Cc1ccccc1` showed a composite z-score of 0.104.

`Cc1ccc(S[C@]2(C(=O)NC(C)C)CC(=O)N(C3CCCCC3)[C@@H]2c2ccc(CO)cc2I)cc1` registered a composite z-score of -0.0559.

For the molecule `CCCNC(=O)[C@@]1(c2ccc([N+](=O)[O-])cc2)CC(=O)N(C(C)C)[C@@H]1c1ccc(CO)cc1`, the composite z-score was 0.0692.

Consider `COC(=O)[C@@]1(Cc2ccc(OC)cc2)[C@H]2c3cc(C(=O)N(C)C)[nH]c3C[C@H]2CN1C(=O)c1ccccc1`, for which the composite z-score was -0.147.

For the molecule `O=C1N(CCS(=O)(=O)c2ccccc2)c2ccccc2C[C@]12N=C(c1ccc(OCCCO)cc1)O[C@@H]2c1ccccc1`, the composite z-score was determined as 0.311.

The molecule `CC1=C([C@H](O)CCc2ccccc2)[C@H](CO)n2c(=O)n(-c3ccccc3)c(=O)n2C1` came in with a composite z-score of -0.237.

`O=C1O[C@H](Cc2ccccc2)[C@@H]2[C@H]3C=CCCC=C3CN2[C@H]1Cc1ccc(O)cc1`: the composite z-score was found to be 0.269.

`CN(C)c1ccc(C(O)C2C=CC3C(=O)N(Cc4ccccc4)C(=O)C3N2n2cnnc2)cc1` (centres undefined) had a composite z-score of 0.0968.

`COC(=O)[C@@]1(Cc2ccc(F)cc2)[C@H]2c3cc(C(=O)N(C)C)n(CCc4ccc(O)c(O)c4)c3C[C@H]2CN1C(=O)c1ccccc1` gave a composite z-score of 0.122.

On to `CCCC[C@H]1C[C@@H]1[C@@H]1N(C(C)=O)[C@H](c2cccc(OC)c2)CC12CC2`, for which the composite z-score is -0.0416.

The molecule `CC(=O)OCC1C2CC[C@H]3C(OCc4ccc(F)cc4C(F)(F)F)OC[C@]4(C)[C@H]3C2=C(CN4C(=O)OC(C)(C)C)[C@H](C)C1COC(C)=O` (some centres undefined) came in with a composite z-score of 0.691.

For `COc1ccccc1CN1C(=O)c2ccccc2[C@](Cc2ccccc2I)(C(=O)NCC(C)C)[C@@H]1c1ccc(CO)cc1`, the composite z-score is -0.02.

Take `C[N+](C)(C)CCCC[C@@H]1NC(=O)[C@@H]2C[C@H](C(=O)NCc3ccc(F)cc3)[C@H](c3ccc(O)cc3)N2C1=O`: the composite z-score was determined as 0.0223.

Take `CN1C(=O)C2C(C1=O)C1C=C(CCCO)C2C(C2CC2)N1Cc1cccc(OC(F)(F)F)c1` (centres undefined): the composite z-score turned out to be 0.0105.

As for `COC(=O)[C@@]1(Cc2ccccc2)[C@H]2c3cc(C(=O)N(C)C)n(Cc4ccc(S(C)(=O)=O)cc4)c3C[C@H]2CN1C(=O)c1ccccc1`, the composite z-score was 0.291.

`O=C1c2ccccc2[C@@]2(Cc3ccccc3N(Cc3ccccc3)C2=O)[C@H](c2ccc(CO)cc2)N1Cc1ccccc1Cl` gave a composite z-score of 0.147.

Regarding `O=C1C[C@@](C(=O)NCc2ccccc2)(c2ccc([N+](=O)[O-])cc2)[C@@H](c2ccc(CO)cc2)N1C1CCCCC1`, the composite z-score was -0.031.

As for `CC(C)c1nc2cc(Br)ccc2c(=O)o1`, the composite z-score amounted to 0.0705.

As to `CCOC(=O)C1=CCC(c2cc3ccccc3[nH]2)N(CCN2CC(C(=O)OCC)=CCC2c2cc3ccccc3[nH]2)C1` (centres undefined), the composite z-score was found to be 1.16.

`O=C(NC1CC1)[C@@H]1c2ccccc2C(=O)N(CC23CC4CC(CC(C4)C2)C3)[C@H]1c1ccc(CO)cc1`: the composite z-score worked out at 0.141.

As to `N#Cc1ccc(NN2C(C(O)C3CC=CCC3)C=CC3C(=O)N(c4ccccc4)C(=O)C32)cc1` (centres undefined), the composite z-score was -0.0848.

`O=C(NCC(O)CO)C1N=C(c2ccc(OCCCO)cc2)N(c2ccccc2)O1` (centres undefined) came in with a composite z-score of -0.142.

The molecule `CCCC[C@H]1OB(O)C[C@H]2C1=C(COc1ccccc1)C[C@H]1C(=O)C=CC(=O)[C@H]12` gave a composite z-score of 0.0264.

In turn, `COCCn1c(C(=O)N(C)C)cc2c1C[C@H]1CN(C(=O)c3ccccc3)[C@@](Cc3ccc(OC)cc3)(C(=O)OC)[C@@H]21` came in with a composite z-score of 0.131.
